# PubChem BioAssay AID1159580 (chemical genetic matrix, 2015)
# Screen size: about 5,500 compounds; about 2,000 (36%) were called active. Not shown: some 18% with an inconclusive outcome. Some of the results follow. Values without a mark were called inactive. No stated cut-off is given here; in the data, active means normalized growth mostly below about 0.91 (no sharp cut-off); inconclusive means no clear call, values can overlap the other calls; inactive means mostly above about 0.92.
# Assay: chemical genetic growth profiling, strain panel (AID 1159580);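 further: tested at 20 µM; growth read once vehicle control cultures reached saturation at 30 °C; 1 = growth at the plate median or of vehicle wells; lower values mean less growth of the strain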
# Conditions: growth OD
compound,measurement,setting,value
Cc1cc(O)cc(C)c1Cl,normalized growth,"S. cerevisiae deletion strains, locus YKL009W, strain mrt4, active compounds read low",0.931
same,normalized growth,"S. cerevisiae deletion strains, locus YKL068W, active compounds read low",1
same,normalized growth,"S. cerevisiae deletion strains, locus YKL085W, strain MDH1 (second series), active compounds read low",0.971
same,normalized growth,"S. cerevisiae deletion strains, locus YKL085W, strain MDH1, active compounds read low",0.971
same,normalized growth,"S. cerevisiae deletion strains, locus YKL160W, strain elf1, active compounds read low",0.915
same,normalized growth,"S. cerevisiae deletion strains, locus YKL190W, strain CNB1, active compounds read low",1
same,normalized growth,"S. cerevisiae deletion strains, locus YKR001C, strain vps1, active compounds read low",0.846 (active)
same,normalized growth,"S. cerevisiae deletion strains, locus YKR026C, strain gcn3, active compounds read low",0.952
same,normalized growth,"S. cerevisiae deletion strains, locus YKR091W, strain srl3, active compounds read low",0.958
same,normalized growth,"S. cerevisiae deletion strains, locus YLL001W, strain dnm1, active compounds read low",0.875 (active)
same,normalized growth,"S. cerevisiae deletion strains, locus YLL026W, active compounds read low",0.915 (active)
same,normalized growth,"S. cerevisiae deletion strains, locus YLL041C, strain sdh2, active compounds read low",0.957
same,normalized growth,"S. cerevisiae deletion strains, locus YLR027C, strain aat2, active compounds read low",0.941
same,normalized growth,"S. cerevisiae deletion strains, locus YLR039C, strain RIC1, active compounds read low",0.765
same,normalized growth,"S. cerevisiae deletion strains, locus YLR058C, strain SHM2, active compounds read low",1
same,normalized growth,"S. cerevisiae deletion strains, locus YLR102C, strain apc9, active compounds read low",1
same,normalized growth,"S. cerevisiae deletion strains, locus YLR113W, strain HOG1, active compounds read low",0.944
same,normalized growth,"S. cerevisiae deletion strains, locus YLR221C, strain rsa3, active compounds read low",0.856 (active)
same,normalized growth,"S. cerevisiae deletion strains, locus YLR258W, strain gsy2, active compounds read low",0.924
same,normalized growth,"S. cerevisiae deletion strains, locus YLR262C, strain YPT6 (second series), active compounds read low",0.403 (active)
same,normalized growth,"S. cerevisiae deletion strains, locus YLR262C, strain YPT6, active compounds read low",0.736
same,normalized growth,"S. cerevisiae deletion strains, locus YLR268W, strain sec22, active compounds read low",1.01
same,normalized growth,"S. cerevisiae deletion strains, locus YLR320W, strain mms22, active compounds read low",0.815 (active)
same,normalized growth,"S. cerevisiae deletion strains, locus YLR330W, strain CHS5, active compounds read low",0.994
same,normalized growth,"S. cerevisiae deletion strains, locus YLR342W, strain FKS1 (second series), active compounds read low",0.982
same,normalized growth,"S. cerevisiae deletion strains, locus YLR342W, strain FKS1, active compounds read low",0.935
same,normalized growth,"S. cerevisiae deletion strains, locus YLR357W, strain rsc2, active compounds read low",1.1
same,normalized growth,"S. cerevisiae deletion strains, locus YLR370C, strain arc18, active compounds read low",0.902 (active)
same,normalized growth,"S. cerevisiae deletion strains, locus YLR371W, strain rom2, active compounds read low",0.997
same,normalized growth,"S. cerevisiae deletion strains, locus YLR384C, strain iki3, active compounds read low",0.992
same,normalized growth,"S. cerevisiae deletion strains, locus YLR418C, strain cdc73, active compounds read low",1
same,normalized growth,"S. cerevisiae deletion strains, locus YML016C, strain PPZ1, active compounds read low",0.992
same,normalized growth,"S. cerevisiae deletion strains, locus YML032C, strain rad52, active compounds read low",0.957
same,normalized growth,"S. cerevisiae deletion strains, locus YML120C, strain ndi1, active compounds read low",0.917
same,normalized growth,"S. cerevisiae deletion strains, locus YML124C, strain tub3, active compounds read low",0.996
same,normalized growth,"S. cerevisiae deletion strains, locus YMR058W, strain fet3, active compounds read low",0.871 (active)
same,normalized growth,"S. cerevisiae deletion strains, locus YMR078C, strain ctf18, active compounds read low",0.994
same,normalized growth,"S. cerevisiae deletion strains, locus YMR125W, strain sto1, active compounds read low",1.04
same,normalized growth,"S. cerevisiae deletion strains, locus YMR129W, active compounds read low",0.966
same,normalized growth,"S. cerevisiae deletion strains, locus YMR205C, strain PFK2, active compounds read low",0.898
same,normalized growth,"S. cerevisiae deletion strains, locus YMR223W, strain ubp8, active compounds read low",1.02
same,normalized growth,"S. cerevisiae deletion strains, locus YMR231W, strain pep5, active compounds read low",0.754 (active)
same,normalized growth,"S. cerevisiae deletion strains, locus YMR307W, strain GAS1, active compounds read low",0.904
same,normalized growth,"S. cerevisiae deletion strains, locus YNL067W, strain RPL9B, active compounds read low",0.972
same,normalized growth,"S. cerevisiae deletion strains, locus YNL071W, strain lat1, active compounds read low",0.821 (active)
same,normalized growth,"S. cerevisiae deletion strains, locus YNL153C, strain GIM3, active compounds read low",1.02
same,normalized growth,"S. cerevisiae deletion strains, locus YNL183C, strain NPR1, active compounds read low",0.88
same,normalized growth,"S. cerevisiae deletion strains, locus YNL209W, strain ssb2, active compounds read low",0.929
same,normalized growth,"S. cerevisiae deletion strains, locus YNL233W, strain BNI4, active compounds read low",0.992
same,normalized growth,"S. cerevisiae deletion strains, locus YNL248C, strain rpa49, active compounds read low",0.835 (active)
same,normalized growth,"S. cerevisiae deletion strains, locus YNL250W, strain rad50, active compounds read low",0.992
same,normalized growth,"S. cerevisiae deletion strains, locus YNL271C, strain bni1, active compounds read low",1
same,normalized growth,"S. cerevisiae deletion strains, locus YNL298W, strain CLA4, active compounds read low",0.913
same,normalized growth,"S. cerevisiae deletion strains, locus YNL307C, strain MCK1, active compounds read low",0.995
same,normalized growth,"S. cerevisiae deletion strains, locus YNL322C, strain KRE1 (second series), active compounds read low",0.961
same,normalized growth,"S. cerevisiae deletion strains, locus YNR049C, strain mso1, active compounds read low",0.97
same,normalized growth,"S. cerevisiae deletion strains, locus YNR052C, strain pop2, active compounds read low",1.01
same,normalized growth,"S. cerevisiae deletion strains, locus YOL006C, strain TOP1, active compounds read low",0.979
same,normalized growth,"S. cerevisiae deletion strains, locus YOL012C, strain htz1",1.64
same,normalized growth,"S. cerevisiae deletion strains, locus YOL147C, strain pex11, active compounds read low",0.997
same,normalized growth,"S. cerevisiae deletion strains, locus YOR001W, strain rrp6, active compounds read low",0.892
same,normalized growth,"S. cerevisiae deletion strains, locus YOR061W, strain CKA2, active compounds read low",0.993
same,normalized growth,"S. cerevisiae deletion strains, locus YOR069W, strain VPS5, active compounds read low",1
same,normalized growth,"S. cerevisiae deletion strains, locus YOR070C, strain gyp1, active compounds read low",0.906 (active)
same,normalized growth,"S. cerevisiae deletion strains, locus YOR080W, strain dia2, active compounds read low",1.02
same,normalized growth,"S. cerevisiae deletion strains, locus YOR083W, strain WHI5, active compounds read low",0.899
same,normalized growth,"S. cerevisiae deletion strains, locus YOR106W, strain vam3, active compounds read low",0.817 (active)
same,normalized growth,"S. cerevisiae deletion strains, locus YOR136W, strain idh2, active compounds read low",0.998
same,normalized growth,"S. cerevisiae deletion strains, locus YOR144C, strain elg1, active compounds read low",1
same,normalized growth,"S. cerevisiae deletion strains, locus YOR184W, strain ser1, active compounds read low",0.958
same,normalized growth,"S. cerevisiae deletion strains, locus YOR231W, strain MKK1, active compounds read low",0.946
same,normalized growth,"S. cerevisiae deletion strains, locus YOR265W, strain rbl2, active compounds read low",0.945
same,normalized growth,"S. cerevisiae deletion strains, locus YOR270C, strain vph1, active compounds read low",0.674 (active)
same,normalized growth,"S. cerevisiae deletion strains, locus YOR290C, strain snf2, active compounds read low",0.908
same,normalized growth,"S. cerevisiae deletion strains, locus YOR316C, strain cot1, active compounds read low",0.993
same,normalized growth,"S. cerevisiae deletion strains, locus YPL051W, strain arl3, active compounds read low",0.715 (active)
same,normalized growth,"S. cerevisiae deletion strains, locus YPL055C, strain LGE1, active compounds read low",0.947
same,normalized growth,"S. cerevisiae deletion strains, locus YPL078C, strain atp4, active compounds read low",0.838 (active)
same,normalized growth,"S. cerevisiae deletion strains, locus YPL106C, strain sse1, active compounds read low",1.1
same,normalized growth,"S. cerevisiae deletion strains, locus YPL240C, strain hsp82, active compounds read low",0.951
same,normalized growth,"S. cerevisiae deletion strains, locus YPL241C, strain CIN2, active compounds read low",0.999
same,normalized growth,"S. cerevisiae deletion strains, locus YPL256C, strain CLN2, active compounds read low",0.92
same,normalized growth,"S. cerevisiae deletion strains, locus YPR119W, strain clb2, active compounds read low",0.997
same,normalized growth,"S. cerevisiae deletion strains, locus YPR141C, strain kar3, active compounds read low",0.999
same,normalized growth,"S. cerevisiae deletion strains, locus YPR163C, strain tif3, active compounds read low",1.01
same,normalized growth,"S. cerevisiae deletion strains, locus YPR167C, strain met16, active compounds read low",0.99
same,normalized growth,"S. cerevisiae deletion strains, strain wtn01, active compounds read low",0.96
same,normalized growth,"S. cerevisiae strains, strain wild type, active compounds read low",0.998
